Assay outcomes: PubChem BioAssay, National Center for Advancing Translational Sciences (NCATS)
Hits are enriched below; roughly 9.3% of the tested compounds scored in any of these assays.
ELG1 DNA repair: inhibitors of ELG1-dependent DNA repair in HEK293T cells. AID 504467. HEK293T ELG1-luciferase reporter, luminescence, 16 h; DNA damage induced by 5-fluorouridine. Potency, µM (doses to about 46.1 µM), without a hit: at the highest dose activity change, negative = inhibition, most hits filed as inhibitors. hit rate 2.3% among 330,000; note: % is set by controls: 0 for no effect and ±100 for the full control effect; nearly all actives have a fitted effect of over 55% in size
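Luminescence from the luciferase reporter, measured 30 min after ONE-Glo reagent at room temperature, was the read-out. Beforehand, 2,000 cells per well were exposed for 16 hr at 37 °C to 5-fluorouridine together with compound or vehicle.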
FLuc counter: counter-screen for miR-21 project: firefly luciferase inhibitors or activators; AID 588342; Potency, µM (series often up to 57.5 µM), for the others: at the highest dose activity change, negative = inhibition, most hits filed as inhibitors; hit rate 6.9% among 360,000; purified FLuc, Km substrates, luminescence inhibition;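 note: plate controls were vehicle for no effect and reference inhibitor for full effect; nearly all actives have a fitted effect of over 55% in size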
Target sequence (P08659 whole entry, looked up): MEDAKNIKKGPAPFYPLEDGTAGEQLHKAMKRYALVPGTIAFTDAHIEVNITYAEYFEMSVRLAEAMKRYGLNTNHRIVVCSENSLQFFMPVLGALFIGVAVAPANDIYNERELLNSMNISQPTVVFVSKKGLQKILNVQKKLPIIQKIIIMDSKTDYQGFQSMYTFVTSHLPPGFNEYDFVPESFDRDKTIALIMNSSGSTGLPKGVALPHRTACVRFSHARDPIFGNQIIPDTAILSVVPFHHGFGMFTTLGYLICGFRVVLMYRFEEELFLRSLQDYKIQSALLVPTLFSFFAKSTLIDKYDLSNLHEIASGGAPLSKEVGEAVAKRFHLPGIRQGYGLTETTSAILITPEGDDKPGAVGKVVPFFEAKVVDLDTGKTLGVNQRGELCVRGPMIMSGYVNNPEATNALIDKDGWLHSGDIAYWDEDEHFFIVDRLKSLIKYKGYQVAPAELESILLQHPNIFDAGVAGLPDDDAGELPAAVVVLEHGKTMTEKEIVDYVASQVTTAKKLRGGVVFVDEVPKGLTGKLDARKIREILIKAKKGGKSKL
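Biochemical qHTS of compounds, final roughly 60 µM downward over six points, against 10 nM purified firefly luciferase using Km concentrations of substrates (10 uM D-luciferin, 10 uM ATP) in Tris acetate pH 7.5 buffer; luminescence output.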
ELG1 genotoxic: induces genotoxicity in HEK293T cells with luciferase-tagged ELG1 | HEK293T ELG1-luciferase reporter, luminescence, 16 h | Potency, µM (doses to about 46 µM), for inactives: top-dose activity change, positive = activation, most hits filed as activators | hit rate 1.3% among 330,000 | AID 504466; note: % of control where 0% means no effect; nearly all actives have a fitted effect of over 60% in size
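HEK293T cells expressing luciferase-tagged ELG1 were treated with compound or DMSO for 16 hr at 37°C. Luciferase activity was then read after 30 min with ONE-Glo at room temperature; rising signal flags genetic stress.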
SMN2 splice enh: SMN2 splice variant enhancement. HEK293 SMN2-luciferase splicing reporter, luminescence, 30-36 h. hit rate 2.8% among 210,000. Potency, µM (series often up to 46.1 µM), for the others: at the top dose activity change, positive = activation, actives largely listed as activators; note: % of control where 0% means no effect; nearly all actives have a fitted effect of over 55% in size
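HEK293 cells carry an SMN2 […]–luciferase reporter in which exon 7 inclusion puts luciferase in frame. Cells were plated 10-12 h before compound addition, then incubated 30-36 h at 37C. ONE-Glo luminescence was read; sodium butyrate at 4.5 mM final served as control.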
Rab9 prom act: activators of Rab9 promoter; Huh7 Rab9 promoter-luciferase reporter, luminescence, 24 h; Potency, µM (series often up to 9.22 µM), inactives show top-dose activation, negative = inhibition, most hits filed as activators; hit rate 2.8% among 320,000; note: % of control where 0% means no effect; nearly all actives have a fitted effect of over 60% in size
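Stable Rab9-luc Huh7, 1500 cells/well, 2 h settle; cmpd in DMSO, 24 h, 37 °C/5% CO2; luciferase reagent 10 min RT; luminescence.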
NPC1 promoter act: NPC1 promoter activation; AID 485313; hit rate 2.4% among 320,000; Huh7 NPC1 promoter luciferase reporter, 24 h; Potency, µM (top dose mostly 9.22 µM), inactives show top-dose activation, usual class: activators; note: % of control where 0% means no effect; nearly all actives have a fitted effect of over 60% in size
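Readout is luciferase luminescence, reflecting NPC1 promoter activation in stably transfected Huh7 cells after 24 h compound exposure at 37 °C in reduced-serum medium with 10% FBS.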
Starred values were filed as active, the others as inactive; ? = inconclusive; nt = no result shown; [ ] = dose if it differs, or a comment. Calls come from the whole dose curve; as a rule, active = well fitted curve in the direction sought with a large enough effect; inconclusive = small, poorly fitted or top-dose-only effect, or another doubt; inactive = no such curve, though single readings can be large; an effect the other way counts as inactive or inconclusive. Potency is the fitted concentration of half-maximal effect.

SMILES | ELG1 DNA repair | FLuc counter | ELG1 genotoxic | SMN2 splice enh | Rab9 prom act | NPC1 promoter act
COc1ccc2cc(C(=O)N3CCN(Cc4ccc5c(c4)OCO5)CC3)[nH]c2c1 | 7.0% | 3.4% | -8.8% | nt | -5.7% | -2.7%
COc1ccc(CN2CCN(c3ccccc3OC)CC2)cc1OC | -14.4% | 3.6% | -5.0% | nt | -3.7% | -4.7%
Cc1ccc(NC(=S)c2nc3ccccc3[nH]2)c(C)c1 | ? | 1.69µM* | ? | 5.62µM* | 3.55µM* | 3.55µM*
Cc1cccc(NC(=O)NC(=O)c2ccccc2)n1 | ? | ? | 6.0% | ? | ? | ?
Clc1ccc(-c2noc(CN3CCCC3)n2)cc1 | ? | 19µM* | 10µM* | ? | ? | ?
COCC(=O)Nc1nc(-c2ccc([N+](=O)[O-])cc2)cs1 | 3.3% | -4.9% | -0.3% | 3.2% | ? | 0.3%
COc1cccc(C(=O)Nc2ccccc2N2CCN(C(=O)c3ccccc3)CC2)c1 | 23.1µM* | nt | -6.8% | nt | nt | nt
CCOC(=O)Cc1csc(NC(=O)Cc2ccc(Cl)cc2)n1 | ? | -23.7% | -9.3% | nt | -2.8% | 0.8%
COc1ccc2c(c1)CC/C2=N\OC(=O)c1cccc(C)c1 | ? | 1.51µM* | ? | 10.7% | ? | 3.55µM*
Cc1ncoc1C(=O)Nc1cccc(Cl)c1 | ? | ? | ? | 26.8% | ? | ?
CNC(=O)N(O)C1N(NC(=O)Nc2cccc3ccccc23)C(=S)SC1(C)C (centres undefined) | 10.2% | -1.4% | 4.0% | 7.08µM* | -1.1% | -4.2%
CCCC(=O)O[C@@H]1C[C@@H](C)N(C(=O)c2ccccc2)c2ccc(C)cc21 | 1.8% | 1.4% | -2.9% | -13.2% | -3.3% | -3.9%
CCNC(=O)O/N=C1\CCCCC1c1ccc([N+](=O)[O-])cc1[N+](=O)[O-] (centres undefined) | -1.2% | 2.8% | -3.4% | nt | 3.6% | -0.6%
CCOc1ccc(N(C(C)=O)c2nc(C)cc(C)c2C#N)cc1 | 4.0% | 1.9% | 5.5% | 12.9% | -2.8% | -3.0%
CC1=C(C(=O)Nc2ccccn2)C(c2ccc(N(C)C)cc2)n2ncnc2N1 (centres undefined) | 10.4% | -2.4% | 0.6% | nt | 22.6% | 0.0%
C/C(=N\Nc1nncc2ccccc12)c1ccc(O)cc1 | ? | 0.953µM* | 28.4% | nt | 0.708µM* | 1.26µM*
Cc1ccc(/C=C/C(=O)N2CCc3ccccc32)o1 | ? | 1.9µM* | 8.2µM* | nt | 2.51µM* | 2.82µM*
CC(C)n1cnc2cc(NCc3nc4ccccc4n3C)ccc21 | ? | 4.78µM* | 14.6µM* | 2.82µM* | 1.12µM* | 1.26µM*
O=C(c1ccccc1)c1cc(-c2ccccc2)on1 | ? | 0.213µM* | 2.06µM* | ? | 0.631µM* | 0.562µM*
COc1cc(N=c2ssnc2Cl)cc(OC)c1 | -24.1% | ? | -4.8% | -22.2% | -2.2% | -0.3%
Cc1cc(N2CCN(C)CC2)ccc1NC(=O)c1ccc(-c2ccc(Cl)cc2)o1 | -4.2% | ? | -0.8% | nt | 4.2% | -10.1%
Cc1ccc(C(=O)O/N=C/c2c(C)nn(C)c2Cl)cc1 | -2.3% | 10.7µM* | -2.5% | -0.7% | -5.6% | -0.6%
COc1ccc(N2C(=O)C3CCCN3C2c2ccccc2Cl)cc1 (centres undefined) | ? | -3.9% | 18.0% | -3.9% | -3.8% | 6.2%
CC[C@]12c3[nH]c4ccc(Cl)cc4c3CCN1C(=O)[C@@H](CC(=O)NCC13CC4CC(CC(C4)C1)C3)C[C@@H]2C(=O)N1CCN(C(=O)c2ccco2)CC1 | 20.6µM* | nt | -2.9% | nt | nt | nt
CC1CCC(C(C)C)C(OC(=O)Cn2c(-c3ccc(Br)cc3)[n+](C)c3ccccc32)C1 (centres undefined) | 13µM* | ? | -15.2% | -65.4% | -14.4% | -20.8%
SMILES | ELG1 DNA repair | FLuc counter | ELG1 genotoxic | SMN2 splice enh | Rab9 prom act | NPC1 promoter act
CCc1ccc(S(=O)(=O)Nc2c(NC3CCCCC3)c3ccccc3oc2=O)cc1 | 0.0% | 6.8% | -4.6% | nt | -1.8% | -3.8%
Cc1ccc(-c2cc(-c3ccc(F)cc3)n[nH]2)c(O)c1 | ? | 4.26µM* | ? | nt | 3.98µM* | ?
CN(C)C(=O)[C@H]1C[C@H]1[C@@H](O)[C@H](CO)NC(=O)[C@H](COCc1ccccc1)NC(=O)OC(C)(C)C | 11.9% | 2.8% | -2.1% | nt | 3.16µM* | 0.4%
O=C(c1cccc(S(=O)(=O)N2CCCC2)c1)N1CCCc2ccccc21 | ? | -6.1% | -9.8% | nt | 2.0% | -10.4%
O=C(CSc1ncn[nH]1)Nc1cccc2ccccc12 | nt | 1.0% | nt | -21.3% | nt | nt
CSC1=C(C#N)C(c2ccccc2Cl)C2=C(N1)c1ccccc1C2=O (centres undefined) | 2.7% | 0.1% | 1.6% | 9.5% | -7.0% | -5.8%
COC(=O)C1=C(O)/C(=C\c2cc(C)n(-c3ccccc3F)c2C)N=C1C | -3.4% | 0.849µM* | ? | 2.1% | 26.6% | 6.7%
COc1ccc(C(=O)C[n+]2ccc3ccccc3c2C)cc1 | 1.3% | -16.9% | 1.2% | nt | 1µM* | ?
CCOC(CCNC(=O)c1cn(-c2cccc(C)n2)cn1)OCC | ? | 5.4% | 2.9% | 12.4% | 4.8% | -0.9%
COc1ccc(NC(=O)c2sc(=S)[nH]c2N)cc1 | ? | 16.9µM* | 11.3% | ? | 21.1% | 1.7%
COc1cc2c(cc1NC(=O)CCCCCN1C(=O)CCC1=O)oc1ccccc12 | 20.6µM* | -13.7% | -7.1% | 6.8% | -12.3% | 0.0%
C[C@H](NC(=O)C1CCN(S(=O)(=O)c2ccccc2)CC1)C(=O)NCc1ccc(Cl)cc1Cl | -13.2% | 0.9% | -11.3% | nt | -10.1% | -3.4%
